HCMV inh = inhibitors of human cytomegalovirus; AID 1259415; HFF cells, HCMV-luciferase reporter, 72 h; hits give low values; activity change, negative = inhibition, % at 57.5 µM; 410,000 tested, 4.5% active; in the data active = activity change below about -60%; inconclusive = no clear call, values can overlap the other calls; inactive = above about -39%
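Two-dose cell screen: HFF monolayers treated with compounds and infected with luciferase-expressing HCMV at 1 PFU/cell, 72 h at 37C, then lysed for luciferase measurement.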
FMDV antiviral = blocks foot and mouth disease virus. 410,000 tested, 1.2% active. FMDV antiviral cell-based qHTS. Potency, µM (doses to about 57.9 µM), without a hit: top-dose activity change, negative = inhibition, hits mostly inhibitors; calls by dose curve; tested in HEK293T cells; also: read-out not given here; potency is read from the fitted curve at half-maximal effect; nearly all actives have a fitted effect of over 45% in size
LASV entry inh = Lassa virus entry inhibition; Lassa virus pseudotype entry inhibition, cell reporter; 300,000 tested, 1.2% active; Potency, µM (top dose mostly 37.9 µM), inactives show at the highest dose activity change, negative = inhibition, actives largely listed as inhibitors; AID 540256; calls by dose curve; tested in HEK293 cells; also: potency is read from the fitted curve at half-maximal effect; nearly all actives have a fitted effect of over 50% in size
Vaccinia Venus = inhibitors of vaccinia virus (Venus reporter); Vaccinia virus Venus reporter expression, fluorescence; Potency, µM (series often up to 36.5 µM), for inactives: at the top dose activity change, negative = inhibition, usual class: inhibitors; 330,000 tested, 0.46% active; AID 720580; calls by dose curve; tested in A549 cells; also: potency is read from the fitted curve at half-maximal effect; nearly all actives have a fitted effect of over 30% in size
Vaccinia mCherry = inhibitors of vaccinia virus infection (mCherry reporter signal) | Potency, µM (highest dose often 36.5 µM), for the others: at the highest dose activity change, negative = inhibition, most hits filed as inhibitors | 310,000 tested, 0.63% active | Vaccinia virus mCherry reporter infection, fluorescence; calls by dose curve; tested in A549 cells; also: potency is read from the fitted curve at half-maximal effect; nearly all actives have a fitted effect of over 35% in size
MARV entry inh = blocks Marburg virus binding to or entry into cells; Potency, µM (doses to about 37.8 µM), without a hit: at the top dose activity change, negative = inhibition, usual class: inhibitors; Marburg virus pseudotyped entry inhibition, cell reporter; AID 540276; 300,000 tested, 1.8% active; calls by dose curve; tested in HEK293 cells; also: potency is read from the fitted curve at half-maximal effect
The depositor's hits bear a star; i = inactive; ? = inconclusive; nt = no result shown; ! = not active in a repeat; [ ] = another dose, or the depositor's remark. This is a sample that favours compounds with a hit; in the whole collection about 6.5% have one here. % is scaled to controls: 0 for no effect and ±100 for the full control effect.

SMILES	HCMV inh	FMDV antiviral	LASV entry inh	Vaccinia Venus	Vaccinia mCherry	MARV entry inh
S=c1nc[nH]c2c1ncn2C1CCCO1 (centres undefined)	16.1	-13.4%	?	?	11.2µM*	?
CC(C)c1ccc(/C=C2\SC(=O)N(CC(=O)NC3C=CS(=O)(=O)C3)C2=O)cc1 (centres undefined)	-76.6*	-9.7%	nt	nt	nt	nt
CN1C2CCC1/C(=C\c1ccccc1F)C(=O)/C2=C/c1ccccc1F	-72.1*	-16.0%	-25.7%	?	11.2µM*	1.5%
CCOc1ccc(-c2cc(CCCC(=O)Nc3cccc(OC)c3)no2)cc1	?	?	0.82µM*	?	-5.9%	?
COc1cc(CNC2CCCCCCC2)cc(Br)c1OCC#N	?	0.0%	-16.6%	-29.4%	-1.1%	11.6µM*
Cc1cc(O)c(C(=O)/C=C/c2ccc(Cl)cc2)c(=O)o1	100.7	25.1µM*	23.0%	7.4%	-8.0%	22.0%
CCN(CC)S(=O)(=O)c1ccc(C(=O)NCCSc2c[nH]c3ccccc23)cc1	3.9	-10.1%	25.9µM*	-9.1%	3.6%	-11.3%
O=C(OCc1ccc([N+](=O)[O-])cc1)c1cc([N+](=O)[O-])ccc1N1CCOCC1	-26.8	-29.3%	?	-25.5%	?	-14.5%
CO[C@H]1[C@H](NC(=O)c2ccncc2)c2ccccc2C12CCN(C(=O)c1ccoc1)CC2	nt	-9.1%	nt	6.1%	-6.3%	nt
O=C(O)c1cccc(-c2csc(C(O)c3cccc(Cl)c3)n2)c1 (centres undefined)	46.7	46.8%	nt	0.2%	i	nt
Cc1cccc2cc(-c3nc4ccc(C(=O)O)cc4[nH]3)c(=O)oc12	nt	7.94µM*	?	-8.7%	i	?
COCCN1Cc2cc3cc(C)ccc3nc2SC1=Nc1cccc(OC)c1	5.4	-13.9%	nt	nt	nt	nt
O=C1/C(=C/c2ccccc2)SC(=S)N1CCCC(=O)N1CCCCC1CCO (centres undefined)	-100.7*	?	nt	nt	nt	nt
Cc1ccc(C2=CC(=O)N(CCC(N)=O)C2)cc1	48.6	nt	nt	nt	nt	nt
O=C(N/N=C\c1cc(Br)cs1)c1ccncc1	-5.4	21.1%	nt	nt	nt	nt
Cc1ccc(CSC2=Nc3ccccc3C3=NC(CCC(=O)NCc4cccs4)C(=O)N23)c(C)c1 (centres undefined)	8.0	-7.0%	?	-16.9%	-13.6%	nt
COc1cccc(NC(CNS(=O)(=O)c2ccc(Cl)cc2)c2ccccc2)c1 (centres undefined)	-99.8*	-19.6%	?	?	?	?
CCN1CC(=O)Nc2cc(S(=O)(=O)N3CCOCC3)ccc21	-60.4*	-13.0%	-14.5%	2.3%	-11.9%	-8.6%
Cc1ccc(S(=O)(=O)N2CCN(c3nc(-n4c(=O)[nH]c5ccccc54)nc4ccccc34)CC2)cc1	nt	nt	nt	-27.8%	-23.3%	nt
CCn1c(-c2ccccc2F)nc2cc(C(=O)N3CCCC(CO)C3)cc(NC(C)=O)c21 (centres undefined)	nt	5.1%	nt	3.6%	-7.4%	nt
Cc1ccccc1Cn1nnc2c1C(=O)c1ccccc1C2=O	80.3	-1.8%	-20.2%	4.1%	-11.8%	?
O=C(Nc1ccc(C(=O)N2CCN(c3cccc(Cl)c3)CC2)cc1)c1nsc2ccccc12	48.7	0.0%	?	-9.2%	-13.3%	nt
COC(=O)C1=C(N)Oc2cc(C)[nH]c(=O)c2[C@@H]1c1ccncc1	nt	nt	nt	nt	nt	2.8%
COc1ccc(C(=O)NCc2nc(-c3ccccc3NC(=O)c3cc(C)oc3C)oc2C)cc1F	nt	2.8%	nt	-8.2%	-11.1%	nt
CCCCNc1c(-c2ccc(OC)c(SC(C)CC)c2)nc2ccc(C)cn12 (centres undefined)	-63.2*!	31.6µM*	nt	-15.6%	?	nt
SMILES	HCMV inh	FMDV antiviral	LASV entry inh	Vaccinia Venus	Vaccinia mCherry	MARV entry inh
CCOc1ccc(NC(=O)c2ccc(NC(=O)N3CCSc4ncccc43)cc2)cc1	?	31.6µM*	2.8%[46.1 µM]	-18.4%	-22.9%	nt
c1ccc(-c2nc3ccccc3[nH]2)cc1	73.4	34.3%	nt	-14.6%	-15.0%	nt
COCC1CCCN(C(=O)c2cc(COc3ccc4ncccc4c3)on2)C1 (centres undefined)	-85.0*	?	?	-15.3%	-7.1%	?
CSCCC(NS(=O)(=O)c1ccc(Br)cc1)C(=O)OCC(=O)NC1CC1 (centres undefined)	-64.9*	8.1%	10.7%	-15.5%	i	2.8%[46.1 µM]
COc1ccc(Cn2nnnc2C(c2ccccc2)N2CCN(c3ccccc3)CC2)cc1 (centres undefined)	nt	nt	nt	-18.4%	-11.9%	nt
O=C(O)c1ccccc1N/N=C/c1cc(Br)cc(Br)c1O	33.8	-2.3%	?	-5.4%	-21.8%	14.6µM*
COc1ccc(S(=O)(=O)N2c3ccccc3OCC2c2ccccc2)cc1 (centres undefined)	?	12.6µM*	-22.7%	nt	nt	?
O=C(Nc1ccc(F)c(Cl)c1)N1CCN2CCCCC2C1 (centres undefined)	9.3	21.2%	11.0%[46.1 µM]	-10.9%	-11.4%	nt
Nc1nc(N)c2c(ccc3c2ccn3Cc2cccc([N+](=O)[O-])c2)n1	-99.1*	?	nt	11.2µM*	0.355µM*	nt
O=C(Nc1ccc(N2CCCC2)c(Cl)c1)c1ccco1	-89.6*	nt	11.6µM*	-19.0%	-1.8%	?
COC(=O)c1ccccc1-c1ccc(C(c2c(C)[nH][nH]c2=O)c2c(C)[nH][nH]c2=O)o1	-33.7	20µM*	?	-13.6%	i	-23.9%[46.1 µM]
COC(=O)Cc1[nH]n(-c2nc3ccccc3s2)c(=O)c1C(C)=Nc1ccc(C)cc1	-78.1*	0.355µM*	?	-16.1%	-10.8%	?
CCOc1ccc(C2C(=O)N(C3CCCCCC3)CC(=O)N2CCc2ccccc2)cc1OC (centres undefined)	?	-20.0%	-25.5%[46.1 µM]	-8.5%	-8.8%	nt
Cc1ccc(CNC(=O)C2CCN(S(=O)(=O)c3c(C)noc3/C=C/c3ccco3)CC2)cc1	-6.6	-23.2%	nt	-27.2%	-2.9%	-3.6%
CCOc1ccc(NC(=O)c2nc(S(=O)(=O)Cc3ccccc3C)ncc2Cl)cc1	nt	nt	nt	-20.7%	14.1%	nt
O=C(CSC1=NNC(c2ccccn2)S1)Nc1ccccc1 (centres undefined)	-97.5*	4.4%	nt	nt	nt	nt
O=C(NCc1ccco1)c1ccc2c(c1)N(Cc1ccccc1)C(=O)c1ccccc1S2(=O)=O	-19.6	-9.2%	-18.2%[46.1 µM]	-6.2%	-10.0%	0.8%[46.1 µM]
CN(c1ccc(C(=O)N2CCOCC2)cc1)S(=O)(=O)c1ccc(Cl)cc1	27.4	-15.5%	14.8%	-9.6%	-1.3%	-2.5%
CC1CCc2cc(F)cc3c(=O)c(C(=O)O)cn1c23 (centres undefined)	-71.0*	-11.8%	10.1%	-6.6%	-9.4%	2.9%
Cc1ccc(S(=O)(=O)N(C)C)cc1-n1c(SCC(=O)Nc2ccc(F)cc2)nc2ccccc2c1=O	-18.7	-7.8%	nt	nt	nt	-3.2%
COCCN1C(=O)C2=C(C1=O)C1N(C)c3ccccc3[C@@]13C[C@@H](CO)N(C(=O)c1ccc(Br)cc1)C3=N2 (some centres undefined)	nt	nt	?	nt	nt	-7.4%[14.2 µM]
O=C(CCN1CCOCC1)c1ccc(N2CCCCC2)cc1	-12.6	2.6%	nt	?	?	nt

Assay outcomes: PubChem BioAssay, National Center for Advancing Translational Sciences (NCATS)
